# Data published in PubChem BioAssay AID651640 (Broad Institute, 2012).
# Where “and” joins values, the source holds several entries; their conditions need not be identical. Identical values can stand only once. Screen size: about 350,000 compounds; about 6,000 (1.7%) were called active. Roughly 5% stayed inconclusive and do not appear here. Cut-off read from the data, not from the text of the source: active = CPE inhibition above about 20% (passing the limit was not always enough); inconclusive = no clear call, values can overlap the other calls; tested in BHK-21 cells. Shown is part of a subset that was picked to be rich in actives. A structure can be active in one record and inactive in another.
# Assay: inhibitors of DENV2 cytopathic effect, primary screen, cell-based, plate reader, single concentration (AID 651640);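 note: 0% = median of neutral control wells and 100% = median of positive control wells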
# Conditions: DENV2-infected cells, cytopathic effect rescue, at 9.99 µM, stronger effect = higher value
row,Compound,CPE inhibition
1,C[C@H](CO)N1C[C@H](C)[C@@H](CN(C)C(=O)Nc2cccc3ccccc23)Oc2c(NS(=O)(=O)c3ccccc3)cccc2C1=O,74.2% (active)
2,CCOc1ccccc1Nc1ccc2nonc2c1[N+](=O)[O-],22.7% (active)
3,C[C@H](CO)N1C[C@H](C)[C@H](CN(C)Cc2cccnc2)Oc2ncc(C3=CCCC3)cc2C1=O,-1.52% (inactive)
4,Cc1ccc(-n2c(SCC(=O)N3CCC(C(=O)O)CC3)nc3ccccc3c2=O)cc1C,31.6% (active)
5,O=C1NC[C@@H](c2ccccc2)OC(=O)[C@H](Cc2ccc(F)cc2)CC/C=C/C[C@H]1CC(=O)N(CCO)Cc1ccccc1,-5.29% (inactive)
6,COc1ccc(S(=O)(=O)N(C)C[C@H]2OCCCC[C@@H](C)Oc3ccc(NC(=O)NC(C)C)cc3C(=O)N([C@H](C)CO)C[C@H]2C)cc1,-2.15% (inactive)
7,CC(C)NC(=O)N1C[C@@H]2[C@H](c3ccccc31)[C@H](CO)N2C(=O)C1CCCC1,-6.09% (inactive)
8,O=C(COc1ccc2c3c(c(=O)oc2c1)CCC3)NC1CCCCC1,2.16% (inactive)
9,Cc1ccc(S(=O)(=O)Nc2ccc3c(c2)C(=O)N([C@@H](C)CO)C[C@H](C)[C@@H](CN(C)C(=O)Nc2ccc(F)cc2)OCCCC[C@H](C)O3)cc1,0.458% (inactive)
10,O=C(Cc1ccccc1)N1C[C@H]2[C@@H](c3ccccc31)[C@H](CO)N2C(=O)C1CCOCC1,2% (inactive)
11,COc1cccc(C#Cc2cnc3c(c2)C(=O)N([C@H](C)CO)C[C@@H](C)[C@@H](CN(C)C(=O)C2CCC2)O3)c1,-2.93% (inactive)
12,Cc1noc(C)c1NC(=O)Nc1ccc2c(c1)C(=O)N([C@@H](C)CO)C[C@H](C)[C@H](CN(C)Cc1ccc(C(=O)O)cc1)OCCCC[C@@H](C)O2,-4.14% (inactive)
13,COC(=O)C[C@@H]1C[C@H]2c3cc(NC(=O)NC4CCCC4)ccc3O[C@H]2[C@H](CO)O1,0.692% (inactive)
14,COc1cccc(S(=O)(=O)N(C)C[C@@H]2Oc3ncc(-c4cccc(C(=O)N(C)C)c4)cc3C(=O)N([C@H](C)CO)C[C@@H]2C)c1,9.65% (inactive)
15,C[C@H]1CN([C@@H](C)CO)C(=O)c2cccc(NC(=O)C3CCOCC3)c2O[C@H]1CN(C)S(C)(=O)=O,12.7% (inactive)
16,CNC[C@H]1Oc2cc(C#Cc3ccccc3)ccc2S(=O)(=O)N([C@@H](C)CO)C[C@@H]1C,10.6% (inactive)
17,CCCC#Cc1ccc([C@@H]2[C@H](CO)N3CCCCN(S(=O)(=O)c4ccccc4F)C[C@@H]23)cc1,-29.1% (inactive)
18,CS(=O)(=O)N1CC2(C1)[C@H](c1ccccc1)[C@@H](CO)N2C(=O)c1ccccc1,0.143% (inactive)
19,O=C(NCC1CC1)[C@@H]1[C@@H](CO)[C@@H]2Cn3c(ccc(-c4ccncc4)c3=O)[C@@H]2N1Cc1cocn1,6.32% (inactive)
20,CCC(=O)Nc1ccc2c(c1)OC[C@@H](C)N(Cc1cncnc1)C[C@H](C)[C@@H](OC)CN(C)C2=O,0.095% (inactive)
21,CCCCCCSc1ccc(-c2nc3ccc(Cl)cn3c2NCc2ccccc2)cc1,3.27% (inactive)
22,CNC[C@@H]1Oc2c(NC(=O)Nc3ccc(F)cc3)cccc2C(=O)N([C@@H](C)CO)C[C@@H]1C,0.246% (inactive)

row,Compound,CPE inhibition
1,COc1ccc(-c2cn(CC[C@H]3CC[C@@H](NC(=O)CCN4CCCCC4)[C@H](CO)O3)nn2)cc1,-5.26% (inactive)
2,CN1CCN(C(=O)C[C@@H]2CC[C@@H]3[C@@H](COc4ccc(NC(=O)c5ccc(F)c(F)c5)cc4C(=O)N3C)O2)CC1,-5.7% (inactive)
3,CCCN1C[C@@H](C)[C@@H](OC)CN(C)C(=O)c2ccc(NC(=O)CC(F)(F)F)cc2OC[C@H]1C,1.09% (inactive)
4,COCC(=O)N1CCCCN2[C@H](CO)[C@H](c3ccc(-c4ccc(OC)cc4)cc3)[C@H]2C1,-1.33% (inactive)
5,C[C@@H]1CN([C@H](C)CO)S(=O)(=O)c2ccc(Br)cc2O[C@@H]1CN(C)Cc1cncnc1,19.1% (inactive)
6,Cc1noc(C)c1NC(=O)Nc1ccc2c(c1)C(=O)N([C@H](C)CO)C[C@H](C)[C@@H](CN(C)S(=O)(=O)c1cn(C)cn1)O2,8.16% (inactive) and 22.2% (active)
7,CCCNC(=O)N1CC2(C1)[C@H](c1ccccc1)[C@@H](CO)N2Cc1cccc(Cl)c1,-0.258% (inactive)
8,COc1ccc(OC)c(C(=O)c2ccc(Cl)cc2)c1,1.87% (inactive)
9,C[C@@H]1CN([C@@H](C)CO)C(=O)c2cc(NC(=O)Nc3cccc4ccccc34)ccc2O[C@@H]1CN(C)Cc1ccc(-c2ccccc2)cc1,6.66% (inactive)
10,CC(C)NC(=O)N(C)C[C@H]1Oc2c(NC(=O)C3CCCCC3)cccc2C(=O)N([C@@H](C)CO)C[C@H]1C,-3.61% (inactive)
11,O=C1CN(S(=O)(=O)c2ccccc2)C[C@H]2[C@H](c3ccc(C4=CCCC4)cc3)[C@@H](CO)N12,-1.48% (inactive)
12,CC(=O)Nc1ccc2c(c1)C(=O)N(C)[C@@H]1CC[C@@H](CC(=O)NCC3CCCCC3)O[C@@H]1CO2,-1.94% (inactive)
13,CCNC(=O)C[C@H]1CC[C@@H]2[C@H](COc3ccc(NC(=O)Nc4cccc(Cl)c4)cc3C(=O)N2C)O1,3% (inactive)
14,C[C@H](CO)N1C[C@H](C)[C@H](CN(C)C)Oc2ncc(C#Cc3ccc(F)cc3)cc2C1=O,-5.08% (inactive) and 2.36% (inactive)
15,COCC(=O)Nc1ccc2c(c1)OC[C@@H](C)N(C(=O)c1ccncc1)C[C@@H](C)[C@@H](OC)CN(C)C2=O,13.2% (inactive)
16,C[C@H](O)C#Cc1ccc([C@H]2[C@H](CO)N3CCCCN(C(=O)c4ccc(F)cc4)C[C@@H]23)cc1,41.2% (active)
17,C[C@@H]1CN([C@H](C)CO)C(=O)c2cccc(NS(=O)(=O)c3ccccc3)c2O[C@@H]1CN(C)Cc1ccc(C(=O)O)cc1,-6.23% (inactive)
18,CCOC(=O)N1CCN(Cc2nc3cc(NC(C)=O)ccc3n2C)CC1,-3.68% (inactive)
19,C[C@@H]1CN([C@@H](C)CO)C(=O)c2cccc(NC(=O)c3ccc(-c4nccs4)cc3)c2O[C@@H]1CN(C)S(=O)(=O)c1ccccc1,-5.21% (inactive)
20,CN1OC[C@@H]2CN(C(=O)c3ccc(-c4ccccc4)cc3)[C@H](c3ccc(-c4cccc(F)c4)cc3)C[C@@H]21,-4.1% (inactive)
21,CO[C@@H]1CN(C)C(=O)c2cc(NC(=O)C3CC3)ccc2OC[C@H](C)N(C(=O)c2ccccc2F)C[C@H]1C,-0.841% (inactive)
22,COc1cccc(NC(=O)CN(C)C(=O)CSC(=S)N2CCCC2)c1,31.4% (active)

row,Compound,CPE inhibition
1,NC(=O)C1CCN(C(=O)COc2ccc3c4c(c(=O)oc3c2)CCC4)CC1,68.3% (active)
2,CC(C)CC#Cc1cnc2c(c1)C(=O)N([C@@H](C)CO)C[C@H](C)[C@@H](CN(C)C(=O)c1ccc(F)cc1)O2,-4.54% (inactive)
3,CO[C@H]1CN(C)C(=O)c2ccc(NC(=O)C3CC3)cc2OC[C@H](C)N(C(=O)CN2CCOCC2)C[C@@H]1C,-2.69% (inactive)
4,C[C@H]1CN([C@@H](C)CO)C(=O)c2cc(NS(=O)(=O)c3cccs3)ccc2O[C@@H]1CN(C)C(=O)Nc1ccccc1,22.2% (active)
5,O=C(NCc1ccccc1)C1=C[C@@H](C2CCCCC2)C[C@@H](OCc2ccc(CO)cc2)O1,-6.36% (inactive) and 1.63% (inactive)
6,C[C@@H]1CCCCO[C@@H](CN(C)C(=O)NC2CCCCC2)[C@H](C)CN([C@@H](C)CO)C(=O)c2cc(NC(=O)Nc3ccc(F)cc3)ccc2O1,24.1% (active)
7,Cc1ccc(S(=O)(=O)Nc2ccc3c(c2)C(=O)N([C@@H](C)CO)C[C@H](C)[C@@H](CN(C)Cc2ccc4c(c2)OCO4)O3)cc1,21.2% (active)
8,COC(=O)C[C@@H]1C[C@@H]2c3cc(NC(=O)NC4CCCC4)ccc3O[C@@H]2[C@@H](CO)O1,-3.24% (inactive)
9,O=C1CC2(CCCCC2)Oc2ccc(OCC(=O)N3CCOCC3)cc21,2.58% (inactive)
10,COc1ccc(NC(=O)N(C)C[C@@H]2OCCCC[C@H](C)Oc3ccc(NC(=O)c4ccccc4)cc3C(=O)N([C@H](C)CO)C[C@H]2C)cc1,-12.7% (inactive)
11,Cc1ccc(S(=O)(=O)N(C)C[C@@H]2OCCCC[C@H](C)Oc3ccc(NS(=O)(=O)c4cn(C)cn4)cc3C(=O)N([C@H](C)CO)C[C@@H]2C)cc1,-2.41% (inactive)
12,COc1cccc(NC(=O)CN(C)C(=O)/C=C/c2cn(-c3ccccc3)nc2-c2cccs2)c1,-12.9% (inactive)
13,O=C(C[C@@H]1CC[C@H]2[C@@H](COC[C@H](O)CN2C(=O)Nc2ccc(Cl)cc2)O1)NCC1CC1,6.37% (inactive)
14,COCCN1C(=O)N[C@@H](CCc2ccccc2)[C@H](C(C)=O)[C@H]1C,-5.61% (inactive)
15,O=C(OCc1ccccc1)N1CCC2CC1c1cc(N3CCN(S(=O)(=O)c4cc(Cl)cc(Cl)c4)CC3)ccc12 (stereo unspecified),-5.76% (inactive)
16,O=C(CN1CCOCC1)N1C[C@@H]2N[C@H](C1)C2c1ccc(-c2ccncc2)cc1 (stereo partly specified),-7.01% (inactive)
17,C[C@@H]1CCCCO[C@H](CN(C)C(=O)Nc2ccc(C(F)(F)F)cc2)[C@H](C)CN([C@H](C)CO)C(=O)c2cc(NC(=O)Nc3ccc(C(F)(F)F)cc3)ccc2O1,2.81% (inactive)
18,O=S(=O)(N[C@@H]1CC[C@@H](CCn2cc(-c3ccccn3)nn2)O[C@@H]1CO)c1cccc(Cl)c1,14.3% (inactive)
19,C[C@@H]1CN([C@@H](C)CO)C(=O)c2cc(NC(=O)Cc3ccccc3)ccc2O[C@@H]1CN(C)CC1CCCCC1,2.75% (inactive)
20,Cc1noc(C)c1NC(=O)N(C)C[C@@H]1Oc2cc(C#CCC(C)C)ccc2S(=O)(=O)N([C@H](C)CO)C[C@@H]1C,16.2% (inactive)
21,Cc1ccc(-c2ccc([C@H]3[C@H](CO)N4CCCCN(Cc5cncnc5)C[C@@H]34)cc2)cc1,-2.12% (inactive)
22,O=C(CN1CCOCC1)N1CCCCN2[C@@H](CO)[C@H](c3ccc(-c4ccccc4)cc3)[C@@H]2C1,-4.15% (inactive)
